Screening results deposited in PubChem by NMMLSC.
MEKK2 mut-MEK5: MEK5 binding signal on mutant MEKK2 PB1, primary screen, biochemical, multiplex bead flow cytometry, Alexa488-MEK5. Alexa488-MEK5 binding to MEKK2 mutant. percent response, % at 10 µM. hit rate 0.35% among 290,000. AID 1530, 2009; in the data active = percent response above about 24%, passing the limit was not always enough
GRK2 aptamer HTS: compounds blocking aptamer binding on GRK2 – biochemical, human GRK2, bead flow cytometry, HTS, primary screen; Beta-adrenergic receptor kinase 1 (Homo sapiens), P25098; inhibition of aptamer binding, % at 10 µM; FAM-aptamer displacement from GRK2; AID 488847, 2010; hit rate 0.59% among 330,000;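 active = inhibition of aptamer binding above 40%, roughly 3 SD of noise, on plates passing a quality check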;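 note: median bead fluorescence of bound FAM aptamer so fluorescent compounds give negative values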
Beta2AR agonist: beta2AR agonists driving receptor internalization, primary screen, cell-based, FAP fluorogen, flow cytometry. Beta-2 adrenergic receptor (Homo sapiens), P07550. Am2.2-beta2AR cells. response, % (concentration not given with the values). hit rate 0.43% among 340,000. AID 504454, 2011;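 active = response above a set limit, near 3 SD of response in nonfluorescent compounds, cut at about 42% in these data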
MEKK3 PB1 HTS: modulators of MEKK3-MEK5 PB1 binding, primary screen, biochemical, wildtype MEKK3, multiplex bead flow cytometry, Alexa488-MEK5. Mitogen-activated protein kinase kinase kinase 3 (Homo sapiens), Q99759. bead-based flow cytometry, Alexa488-MEK5 binding to MEKK3; actives lie on both sides; 0 = blocked by unlabeled MEK5, 100 = vehicle. binding response (% of control), % at 10 µM. hit rate 1.4% among 290,000. AID 1529, 2009;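 active = binding response more than 3 SD above or below the average of its plate-row segment, actives on both sides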;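 note: Alexa488 bead fluorescence after subtracting the streptavidin-only scavenger bead signal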
Target sequence (Q99759 whole entry, looked up): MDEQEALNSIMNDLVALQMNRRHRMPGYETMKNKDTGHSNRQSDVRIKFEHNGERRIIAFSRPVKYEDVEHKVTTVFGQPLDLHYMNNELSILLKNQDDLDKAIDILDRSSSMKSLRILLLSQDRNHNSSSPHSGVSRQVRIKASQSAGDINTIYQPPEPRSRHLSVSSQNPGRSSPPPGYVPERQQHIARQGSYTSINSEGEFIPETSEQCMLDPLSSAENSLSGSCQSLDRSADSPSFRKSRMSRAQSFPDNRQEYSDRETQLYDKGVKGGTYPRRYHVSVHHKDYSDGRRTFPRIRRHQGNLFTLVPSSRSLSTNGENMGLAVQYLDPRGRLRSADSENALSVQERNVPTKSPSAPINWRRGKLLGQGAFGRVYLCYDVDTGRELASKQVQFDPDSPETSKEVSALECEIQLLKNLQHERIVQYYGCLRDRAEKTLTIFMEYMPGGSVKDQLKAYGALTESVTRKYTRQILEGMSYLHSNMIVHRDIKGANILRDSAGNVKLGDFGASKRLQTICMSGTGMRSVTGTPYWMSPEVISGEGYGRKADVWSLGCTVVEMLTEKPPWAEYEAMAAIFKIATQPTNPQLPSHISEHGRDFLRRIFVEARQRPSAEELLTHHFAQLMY
MEKK2wt PB1 HTS: modulators of MEK5 binding to wildtype MEKK2, primary screen, biochemical, multiplex bead flow cytometry, Alexa488-MEK5 | Mitogen-activated protein kinase kinase kinase 2 (Homo sapiens), Q9Y2U5 | Alexa488-MEK5 binding to MEKK2 WT; actives lie on both sides | binding response (% of control), % at 10 µM | hit rate 1.1% among 290,000 | AID 1531, 2009; in the data active = binding response below about 67% or above about 130%
MEKK2wt confirm: modulators of MEK5 binding to wildtype MEKK2, confirmation, biochemical, single concentration, multiplex bead flow cytometry | shares compounds with MEKK3 PB1 HTS | Alexa488-MEK5 binding to MEKK2 WT; actives lie on both sides | binding response (% of control), % at 10 µM | hit rate 2.4% among 5,900 | AID 1892, 2009; in the data active = binding response below about 16% or above about 210%; inactive = in between
MEKK2mut confirm: mutant MEKK2 PB1-MEK5 binding signal retest – biochemical, single concentration, multiplex bead flow cytometry, confirmation. percent response, % at 10 µM. Alexa488-MEK5 binding to MEKK2 mutant. shares compounds with MEKK3 PB1 HTS. hit rate 2% among 5,900; in the data active = percent response mostly above about 71%, no sharp cut-off; inactive = mostly below about 38%;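 note: higher means compound restores mutant binding toward wildtype level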
MEKK3 confirm: MEKK3 wild-type PB1 binding to MEK5, inhibitors, confirmation, biochemical, bead multiplex flow cytometry, single concentration, wildtype; binding response (% of control), % at 10 µM; hit rate 1.8% among 5,900; shares compounds with MEKK3 PB1 HTS; Alexa488-MEK5 binding to MEKK3; active compounds read low; AID 1894, 2009;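 active = binding response below 72% of control, or above a set upper limit, though filed actives all read lower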;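 note: 100% = DMSO only wells and 0% = binding blocked by excess unlabeled MEK5; lower values mean stronger disruption of MEK5 binding to MEKK3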
An asterisk follows results filed as active; i = inactive; nt = not tested or not shown; [ ] = another dose, or the depositor's remark. In the library only some 2.9% were active in any assay of this set; here they are far more common.

SMILES | MEKK2 mut-MEK5 | GRK2 aptamer HTS | Beta2AR agonist | MEKK3 PB1 HTS | MEKK2wt PB1 HTS | MEKK2wt confirm | MEKK2mut confirm | MEKK3 confirm
COc1ccc(C[C@@H]2CN3C(=NC[C@@H]3C)N2C[C@H](C)NC(=O)CCC2CCCCC2)cc1 | 5 | nt | 5 | 99 | 108 | nt | nt | nt
Cc1noc(C)c1COc1ccccc1C(=O)N1CCN(S(=O)(=O)c2ccccc2C(F)(F)F)CC1 | nt | 0 | -3 | nt | nt | nt | nt | nt
Nc1nc(-c2c[nH]c3ccccc23)cs1 | 69* | 0 | -9 | 83 | -7.0*[inhibitor] | 83 | -3 | 90
COc1ccc(CC(=O)Nc2cc(C)ccn2)cc1 | -15 | 0 | -1 | 42*[inhibitor] | 56 | 89 | 1 | 94
Cc1cccn2c(=O)c3cc(C(=O)NCCc4ccccc4)c(=N)n(CCCn4ccnc4)c3nc12 | 4 | 4 | 34 | 98 | 115 | nt | nt | nt
Oc1oc(-c2cccc3ccccc23)nc1C=NCc1ccccc1 | -2 | nt | nt | 97 | 96 | nt | nt | nt
Nc1ccc(N2CCCC2)c(S(=O)(=O)Nc2cccc(C(F)(F)F)c2)c1 | nt | 0 | -7 | nt | nt | nt | nt | nt
O=C(NC1CCN(Cc2ccccc2)CC1)C1CCN(c2nnc(-n3cccc3)s2)CC1 | 50* | 0 | -9 | 112 | 203* | 183 | 65 | 111
COc1ccc2cc(S(=O)(=O)NCc3cccnc3)ccc2c1 | 1 | 0 | 1 | 98 | 99 | nt | nt | nt
Cc1ccc(N(C(=O)CS(=O)CC(=O)Nc2ccc(F)cc2)C(C(=O)NC2CCCCC2)c2ccco2)cc1 (configuration not stated) | 0 | 0 | -4 | 132* | 105 | 99 | 7 | 102
COc1ccc2cc(C(=O)N3CCCCCC3)sc(=O)c2c1OC | 8 | 3 | 0 | 102 | 102 | nt | nt | nt
Cc1c2ccccc2nc2c(F)c(N(C)C)c(F)c(F)c12 | 0 | 3 | -27 | 145* | 100 | 97 | -2 | 101
CC(=O)Nc1cc[n+](C(C)C(=O)c2ccc(Cl)cc2)cc1 (configuration not stated) | -14 | 0 | -5 | 41*[inhibitor] | 54 | 103 | 0 | 100
C#CCOCCOCCOCCNc1nc(N2CCN(C(=O)[C@H]([C@@H](C)CC)n3cc([C@@H](N)CO)nn3)CC2)nc(N2CCN(C(=O)[C@H](Cc3cc4ccccc4[nH]3)n3cc([C@@H](N)C(C)CC)nn3)CC2)n1 (some centres not stated) | 56* | 0 | nt | 107 | 181* | 175 | 87* | 104
O=C(CN1C(=O)C(=O)c2ccccc21)NC1CCCCC1 | 0 | 0 | -6 | 48*[inhibitor] | 98 | 101 | 5 | 100
Cn1c(OCc2cccnc2)nc2c1c(=O)n(Cc1ccc(F)cc1)c(=O)n2C | -30 | 2 | -1 | 71*[inhibitor] | 78 | 99 | -2 | 104
COc1cc(/C=C2\SC(=S)N(Nc3ccccc3)C2=O)cc(OC)c1OC | -16 | 5 | 3 | 99 | 76 | nt | nt | nt
Cc1c(C(=O)Nc2ccc(Cl)cc2)c2ccccn2c1C(=O)c1ccc([N+](=O)[O-])cc1 | 0 | 2 | 3 | 107 | 101 | nt | nt | nt
O=C(CCCn1c(=O)[nH]c2ccsc2c1=O)Nc1ccc(F)cc1 | 1 | 2 | 19 | 54*[inhibitor] | 68 | 97 | 3 | 98
